SMILES strings stand for the structures. Results filed as inconclusive are left out. The source made the active and inactive calls. Unless noted, calls follow the shape of the full dose curve.

Test [1] is described as follows: qHTS assay to identify small molecule agonists of the peroxisome proliferator-activated receptor delta (PPARd) signaling pathway - cell viability counter screen (AID 743211; active = well fitted curve in the direction sought with a large enough effect in the repeat runs; an effect the other way counts as inactive or inconclusive; also: nearly all actives have a fitted effect of over 55% in size). A digest of the protocol: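 Tox21 library compounds, delivered in DMSO, were incubated 17 h with PPARd-bla HEK293H cells; cytotoxicity was taken from CellTiter-Glo luminescence read 30 min after reagent addition.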
(In general: In qHTS, concentration-response curves come from the screen itself.)

The target of test [2] is Peroxisome proliferator-activated receptor delta (Homo sapiens) (UniProt Q03181). Description: qHTS assay to identify small molecule agonists of the peroxisome proliferator-activated receptor delta (PPARd) signaling pathway (AID 743212). A digest of the protocol:
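Read-out: beta-lactamase FRET fluorescence after 2 h room-temperature incubation with LiveBLAzer B/G substrate. Cells were HEK293H carrying a UAS-bla reporter for PPARd, treated at 37 C with DMSO-dissolved compounds.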

A short description of test [3]: qHTS assay to identify small molecule antagonists of the peroxisome proliferator-activated receptor delta (PPARd) signaling pathway - cell viability counter screen (AID 743213; active = well fitted curve in the direction sought with a large enough effect in the repeat runs; an effect the other way counts as inactive or inconclusive; also: nearly all actives have a fitted effect of over 50% in size). A digest of the protocol:
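PPARd-bla HEK293H cells (3000/well) got compound plus 300 nM L165041 agonist for 17 h at 37 C. Viability in the same wells came from CellTiter-Glo luminescence after 30 min at room temperature.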

The target of test [4] is Bile acid receptor (Homo sapiens) (UniProt Q96RI1). Description: qHTS assay to identify small molecule antagonists of the farnesoid-X-receptor (FXR) signaling pathway (AID 743217; active = well fitted inhibition curve with a large enough effect in the signal ratio in the repeat runs, not every such curve was filed as active; the % refers to the signal ratio). A digest of the protocol:
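Screen of the Tox21 10K library in quantitative HTS format using FXR-UAS-bla HEK 293T reporter cells. Agonist chenodeoxycholic acid, 50 uM final, added with compounds; 16 h incubation at 37 °C; beta-lactamase FRET fluorescence measured.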

A short description of test [5]: qHTS assay to identify small molecule agonists of the farnesoid-X-receptor (FXR) signaling pathway - cell viability counter screen (AID 743218; active = well fitted curve in the direction sought with a large enough effect in the repeat runs; an effect the other way counts as inactive or inconclusive; also: nearly all actives have a fitted effect of over 45% in size). The procedure, abridged: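 Viability of FXR-bla HEK 293T cells is measured by ATP-based CellTiter-Glo luminescence following 16 h compound treatment at 37 C and a prior 2 h room-temperature beta-lactamase substrate step.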

For test [6], the target named is Bile acid receptor (Homo sapiens) (UniProt Q96RI1). Briefly: qHTS assay to identify small molecule agonists of the farnesoid-X-receptor (FXR) signaling pathway (AID 743220; active = well fitted activation curve with a large enough effect in the signal ratio in the repeat runs, not every such curve was filed as active; the % refers to the signal ratio). A digest of the protocol: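 FXR-UAS-bla HEK 293T cells carrying a UAS-driven beta-lactamase reporter were plated for 5 h at 37C/5% CO2, then exposed to DMSO-dissolved Tox21 10K compounds for 16 h at 37C. A LiveBLAzer B/G FRET substrate was loaded for 2 h at room temperature before fluorescence reading.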

A short description of test [7]: qHTS assay to identify small molecule antagonists of the farnesoid-X-receptor (FXR) signaling pathway - cell viability counter screen (AID 743221; active = well fitted cell-killing curve with a large enough effect in the repeat runs, not every such curve was filed as active; also: nearly all actives have a fitted effect of over 50% in size). The procedure, abridged: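 Cytotoxicity is taken from ATP luminescence (CellTiter-Glo, 30 min, room temperature) in FXR-bla HEK 293T cells previously incubated 16 h at 37 C with compound and chenodeoxycholic acid at 50 uM final.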

Test [8] is described as follows: qHTS assay to identify small molecule agonists of the vitamin D receptor (VDR) signaling pathway - cell viability counter screen (AID 743224; active = well fitted curve in the direction sought with a large enough effect in the repeat runs; an effect the other way counts as inactive or inconclusive; also: series mostly up to about 63 µM; nearly all actives have a fitted effect of over 50% in size). The procedure, abridged: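 Compounds were pin-transferred onto VDR-bla cells plated 4 h earlier; following 16 h incubation at 37C, cell viability was quantified by CellTiter-Glo luminescence after 30 min at room temperature.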

The nature of test [9]: qHTS assay to identify small molecule antagonists of the vitamin D receptor (VDR) signaling pathway - cell viability counter screen (AID 743225; active = well fitted curve in the direction sought with a large enough effect in the repeat runs; an effect the other way counts as inactive or inconclusive; also: nearly all actives have a fitted effect of over 50% in size). A digest of the protocol:
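Same-well multiplex: following 16 h treatment of HEK 293T cells carrying a UAS-driven beta-lactamase reporter with compound and agonist (3 nM final), and a 2 h FRET substrate step, CellTiter-Glo was added and luminescence read after 30 min.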

Test [10] in a line: qHTS assay to identify small molecule agonists of the NFkB signaling pathway - cell viability counter screen (AID 1159515). Also: series mostly up to about 61 µM; nearly all actives have a fitted effect of over 55% in size. The procedure, abridged:
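Parallel cytotoxicity counter screen in ME-180 cells carrying an NFkB-response-element beta-lactamase reporter, 2,000 cells/well. Compound exposure lasted 5 hr at 37 C, 5% CO2. Cell viability was quantified by CellTiter-Glo luminescence.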

Test [11] in a line: qHTS assay to identify small molecule agonists of the endoplasmic reticulum stress response signaling pathway (AID 1159516; active = well fitted activation curve with a large enough effect in the signal ratio in the repeat runs, not every such curve was filed as active; the % refers to the signal ratio). The procedure, abridged:
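Using a HeLa line with an ESRE-driven beta-lactamase gene, agonist activity was measured by FRET substrate fluorescence (460 and 530 nm emission) after cells were treated with compounds for 5 hr at 37 C and 5% CO2.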

A short description of test [12]: qHTS assay to identify small molecule agonists of the endoplasmic reticulum stress response signaling pathway - cell viability counter screen (AID 1159517). The procedure, abridged:
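Steps: seed 1,500 ESRE-bla HeLa cells per well; incubate overnight at 37 C, 5% CO2; add compounds in DMSO for 5 hr; run FRET substrate 2 hr RT; add CellTiter-Glo, wait 30 min, read luminescence.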

Test [13] in a line: qHTS assay to identify small molecule antagonists of the retinoid-related orphan receptor gamma (ROR-gamma) signaling pathway - cell viability counter screen (AID 1159520; active = well fitted curve in the direction sought with a large enough effect in the repeat runs; an effect the other way counts as inactive or inconclusive; also: nearly all actives have a fitted effect of over 50% in size). The procedure, abridged: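 Tet-on ROR gamma CHO cells were given compounds for 2 hr, then doxycycline hyclate at 1 uM final, and incubated 16 hr at 37 C. Viability was measured as ATP content by CellTiter-Glo luminescence.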

In test [14] the target is Nuclear receptor ROR-gamma (Homo sapiens) (UniProt P51449). Briefly: qHTS assay to identify small molecule antagonists of the retinoid-related orphan receptor gamma (ROR-gamma) signaling pathway (AID 1159521; active = well fitted curve in the direction sought with a large enough effect in the repeat runs; an effect the other way counts as inactive or inconclusive; also: nearly all actives have a fitted effect of over 50% in size; also: potency is read from the fitted curve at half-maximal effect). A digest of the protocol: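 Inducible-expression reporter assay: doxycycline (1 uM final) switched on RORγ in CHO cells bearing a ROR response element-luciferase construct, with test compounds present from 2 h beforehand. Decreased luminescence after 16 h defined antagonist activity.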

Test [15] is described as follows: qHTS assay to identify small molecule agonists of the AP-1 signaling pathway - cell viability counter screen (AID 1159525). Also: nearly all actives have a fitted effect of over 55% in size. The procedure, abridged:
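Same-well cytotoxicity counter screen of the Tox21 10K library in ME-180 cells. The readout is ATP-dependent luminescence after 5 h compound treatment. Data are normalised to DMSO and tetra n-octyl ammonium bromide controls.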

The nature of test [16]: qHTS assay to identify small molecule agonists of the AP-1 signaling pathway (AID 1159526).
The target in test [17] is Retinoic acid receptor RXR-alpha (Homo sapiens) (UniProt P19793). Briefly: qHTS assay to identify small molecule agonists of the RXR signaling pathway (AID 1159527). Also: nearly all actives have a fitted effect of over 35% in size. A digest of the protocol:
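Compounds in DMSO were added to RXR-alpha-UAS-bla HEK 293T cells kept in 2% charcoal-stripped serum, and incubated 16 hr at 37 C with 5% CO2. Reporter signal came from a 2 hr B/G FRET substrate step.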

Test [18] deals with Peroxisome proliferator-activated receptor delta (Homo sapiens) (UniProt Q03181). Briefly: qHTS assay to identify small molecule antagonists of the peroxisome proliferator-activated receptor delta (PPARd) signaling pathway (AID 743215; active = well fitted inhibition curve with a large enough effect in the signal ratio in the repeat runs, not every such curve was filed as active; the % refers to the signal ratio;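 also: cells stimulated with agonist L165041 at 300 nM final during compound exposure; series mostly up to about 62 µM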). The procedure, abridged: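 Plated HEK293H PPARd-bla cells rested 5 h at 37 C and 5% CO2. Compound, then agonist L165041 at 300 nM final, was added; 17 h at 37 C followed. Substrate loading, 2 h room temperature, fluorescence measured.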

Test [19] addresses Vitamin D3 receptor (Homo sapiens) (UniProt P11473). Description: qHTS assay to identify small molecule agonists of the vitamin D receptor (VDR) signaling pathway (AID 743222). A digest of the protocol: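 Fluorescence from cleaved LiveBLAzer B/G FRET substrate served as readout. VDR-bla cells had been treated 16 h at 37C with test compounds in DMSO, following a 4 h settling period, and substrate was loaded for 2 h at RT.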

For test [20] the target is unchanged. Description: qHTS assay to identify small molecule antagonists of the vitamin D receptor (VDR) signaling pathway (AID 743223; active = well fitted inhibition curve with a large enough effect in the signal ratio in the repeat runs, not every such curve was filed as active; the % refers to the signal ratio). A digest of the protocol: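 Quantitative HTS in VDR-bla reporter cells stimulated with 1alpha,25-dihydroxyvitamin D3, 3 nM final. Compound exposure 16 h, 37C, 5% CO2. Read-out: beta-lactamase FRET substrate fluorescence, 2 h RT.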

Retinoic acid receptor RXR-alpha (Homo sapiens), sequence (P19793 whole entry, looked up): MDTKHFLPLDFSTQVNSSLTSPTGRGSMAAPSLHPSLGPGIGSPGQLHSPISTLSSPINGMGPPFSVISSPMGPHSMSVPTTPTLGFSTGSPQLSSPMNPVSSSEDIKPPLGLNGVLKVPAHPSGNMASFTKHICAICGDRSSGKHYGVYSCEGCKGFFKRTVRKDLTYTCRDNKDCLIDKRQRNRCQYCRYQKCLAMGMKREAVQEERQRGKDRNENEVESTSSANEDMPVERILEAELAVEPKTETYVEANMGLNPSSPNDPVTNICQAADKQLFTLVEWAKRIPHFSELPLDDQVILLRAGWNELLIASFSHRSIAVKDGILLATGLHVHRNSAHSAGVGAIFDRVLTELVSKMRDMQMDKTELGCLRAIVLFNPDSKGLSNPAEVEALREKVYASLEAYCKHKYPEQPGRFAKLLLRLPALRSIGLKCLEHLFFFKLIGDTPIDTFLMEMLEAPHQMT
Bile acid receptor (Homo sapiens), sequence (Q96RI1 whole entry, looked up): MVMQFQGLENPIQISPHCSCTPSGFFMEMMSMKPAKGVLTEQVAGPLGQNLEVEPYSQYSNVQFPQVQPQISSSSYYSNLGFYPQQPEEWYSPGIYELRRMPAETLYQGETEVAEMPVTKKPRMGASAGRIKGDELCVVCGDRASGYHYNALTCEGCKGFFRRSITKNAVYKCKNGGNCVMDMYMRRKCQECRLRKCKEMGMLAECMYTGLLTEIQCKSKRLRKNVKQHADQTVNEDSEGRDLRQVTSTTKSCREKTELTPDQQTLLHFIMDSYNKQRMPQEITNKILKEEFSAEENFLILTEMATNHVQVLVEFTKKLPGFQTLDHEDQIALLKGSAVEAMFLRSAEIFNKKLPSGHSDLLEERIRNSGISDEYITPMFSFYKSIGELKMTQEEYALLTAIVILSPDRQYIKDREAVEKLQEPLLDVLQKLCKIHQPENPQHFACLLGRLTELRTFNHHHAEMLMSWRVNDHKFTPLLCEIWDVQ
Vitamin D3 receptor (Homo sapiens), sequence (P11473 whole entry, looked up): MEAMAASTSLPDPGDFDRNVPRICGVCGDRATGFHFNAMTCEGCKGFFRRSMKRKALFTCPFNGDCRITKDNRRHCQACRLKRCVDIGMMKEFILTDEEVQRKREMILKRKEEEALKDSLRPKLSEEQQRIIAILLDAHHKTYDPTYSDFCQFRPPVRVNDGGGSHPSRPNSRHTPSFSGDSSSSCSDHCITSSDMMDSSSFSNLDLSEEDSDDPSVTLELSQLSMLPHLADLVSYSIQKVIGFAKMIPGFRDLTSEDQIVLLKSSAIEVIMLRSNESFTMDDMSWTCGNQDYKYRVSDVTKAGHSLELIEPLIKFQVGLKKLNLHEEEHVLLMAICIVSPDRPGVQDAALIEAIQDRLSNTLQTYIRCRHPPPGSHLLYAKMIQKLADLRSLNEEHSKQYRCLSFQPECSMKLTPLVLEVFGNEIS
Peroxisome proliferator-activated receptor delta (Homo sapiens), sequence (Q03181 whole entry, looked up): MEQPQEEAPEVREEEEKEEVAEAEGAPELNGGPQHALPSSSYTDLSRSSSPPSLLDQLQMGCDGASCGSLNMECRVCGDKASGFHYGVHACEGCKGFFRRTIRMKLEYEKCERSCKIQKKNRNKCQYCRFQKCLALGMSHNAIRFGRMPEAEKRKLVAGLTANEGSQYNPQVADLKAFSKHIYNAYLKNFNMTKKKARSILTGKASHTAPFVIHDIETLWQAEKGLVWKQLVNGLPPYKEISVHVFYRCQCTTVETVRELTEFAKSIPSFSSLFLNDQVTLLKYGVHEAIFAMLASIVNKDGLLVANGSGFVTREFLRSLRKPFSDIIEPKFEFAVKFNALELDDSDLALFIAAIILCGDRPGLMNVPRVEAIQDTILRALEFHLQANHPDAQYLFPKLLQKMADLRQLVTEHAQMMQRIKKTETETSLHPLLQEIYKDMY

For `CCN(CC)CCOC(=O)C1(c2ccccc2)CCCC1`, the Potency result in test [1], in test [3], in test [5], in [7], in test [8] and in test [9] was “inactive” in each case. The Potency entry in test [10], in test [11], in [13], in test [14], in test [15] and in test [16] was “inactive” in each case. For the same compound, the Potency entry in [17] is “inactive”. For the same compound, the call in test [2], in test [4], in test [6] and in [12] was inactive.
Consider `CCOc1ccc2[nH]cc(C(=O)NCc3ccccc3)c(=O)c2n1`, for which the Potency result in [1], in test [3], in [7], in test [8], in [9] and in test [10] was “inactive” throughout. The Potency result in [11], in [13], in test [14], in [15] and in test [16] was “inactive” in each case. Further, the call in test [2], in test [18], in [4], in test [6], in [19] and in [12] was inactive.
As for `O=C(O)COC(=O)Cc1ccccc1Nc1c(Cl)cccc1Cl`, the Potency result in [1], in test [3], in test [5], in test [7], in test [8] and in test [9] was “inactive” in each case. Also, the Potency result in test [10], in [11], in test [13], in test [14], in [15] and in test [16] was “inactive” each time. The outcome in test [2], in test [18], in [19] and in test [12] was inactive.
Consider `CC(=O)NCCCS(=O)(=O)O`, for which the Potency entry in [1], in test [3], in [7], in test [8], in [9] and in test [10] was “inactive” in each case. Further, the Potency result in test [11], in test [13], in test [14], in test [15] and in [16] was “inactive” each time. The compound was classed as inactive in test [2], in test [18], in test [4], in test [6] and in test [12].
Consider `Cc1nc2ccccc2n1Cc1ccc(Cl)cc1`, for which the Potency result in test [1], in test [10], in [11], in [13], in test [15] and in test [16] was “inactive” in each case. Besides, the outcome in test [12] was inactive. Moreover, in test [14], the Potency was 2.66 µM (active).
On to `CCCCOCCOCCOCCOCCO`, for which the Potency entry in [1], in test [3], in [7], in [8], in [10] and in test [11] was “inactive” throughout. Also, the Potency result in test [13], in test [14], in [15] and in [16] was “inactive” throughout. The compound was classed as inactive in test [2], in test [18], in test [19] and in test [12].
Turning to `Cc1ccc2c(ccc3ccccc32)c1`, the Potency result in test [1], in test [3], in test [5], in test [9], in test [10] and in [11] was “inactive” in each case. The Potency result in test [13], in test [14], in test [15], in test [16] and in test [17] was “inactive” in each case. In addition, the result in [2], in test [6], in [19] and in [12] was inactive.
As to `C1=Cc2ccccc2C1`, the Potency result in test [1], in test [3], in test [5], in [7], in test [8] and in [9] was “inactive” each time. For the same compound, the Potency result in test [10], in [11], in test [13], in test [14], in test [15] and in [16] was “inactive” in each case. In test [17], the Potency entry is “inactive”. Further, the compound was called inactive in [2], in [18], in test [19] and in test [12].
On to `C#CCOC(=O)[C@@H](C)Oc1ccc(Oc2ncc(Cl)cc2F)cc1`, for which the Potency result in [1], in test [3], in test [7], in test [20], in test [8] and in [10] was “inactive” throughout. Further, the Potency result in test [11], in [13], in test [14], in test [15], in test [16] and in test [17] was “inactive” throughout. Also, the outcome in test [2], in test [6], in test [19] and in test [12] was inactive.
